Experimental data published in the supplement of paper PMC4466140.

These binders were tested against AgAbp1 (assay: SPOT peptide array binding signal intensity (averaged, normalized) (arbitrary units (background-subtracted, floor 0; scale differs between SH3 domains)); higher = stronger binding of the SH3 domain to the peptide).
In short: (§1)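 Spot intensities were captured after detection with anti-GST antibody, an HRP-linked anti-mouse secondary and luminol, and quantified with Genespotter. The probes were GST-fused SH3 domains from four yeast species, produced in E. coli BL21(DE3), purified on glutathione Sepharose and incubated at 10 μg/ml overnight at 4°C on cellulose-bound synthetic 15-mer peptides with cysteines replaced by serines. Binding signal is the normalized, background-subtracted spot intensity averaged over replicates, and its arbitrary units differ between domains.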
For LKPPIGRPPKFPKSP, the “SPOT peptide array binding signal intensity” value was 926.

These binders were tested against AgBbc1 in the same assay as above.
In short: as §1
LKPPIGRPPKFPKSP was tested, and the “SPOT peptide array binding signal intensity” value was 160.

The binders below were run against AgBem1-D1 in the same assay as above.
In short: as §1
In the case of LKPPIGRPPKFPKSP, the “SPOT peptide array binding signal intensity” value is reported as 27.

Each binder was assayed against AgBzz1-D1 in the same assay as above.
In short: as §1
In the case of LKPPIGRPPKFPKSP, the “SPOT peptide array binding signal intensity” value is reported as 57.

The binders below were run against AgBzz1-D2 in the same assay as above.
In short: as §1
In the case of LKPPIGRPPKFPKSP, the “SPOT peptide array binding signal intensity” value is reported as 4.

These binders were tested against AgCyk3 in the same assay as above.
In short: as §1
With LKPPIGRPPKFPKSP the “SPOT peptide array binding signal intensity” value was no more than 0.

Each binder was assayed against AgFus1 in the same assay as above.
In short: as §1
For LKPPIGRPPKFPKSP, the “SPOT peptide array binding signal intensity” value was no more than 0.

These binders were tested against AgHof1 in the same assay as above.
In short: as §1
With LKPPIGRPPKFPKSP the “SPOT peptide array binding signal intensity” value was 300.

The binders below were run against AgHse1 in the same assay as above.
In short: as §1
In the case of LKPPIGRPPKFPKSP, the “SPOT peptide array binding signal intensity” value is reported as no more than 0.

These binders were tested against AgLsb1 in the same assay as above.
In short: as §1
With LKPPIGRPPKFPKSP the “SPOT peptide array binding signal intensity” value was no more than 0.

The binders below were run against AgLsb4 in the same assay as above.
In short: as §1
LKPPIGRPPKFPKSP was tested, and the “SPOT peptide array binding signal intensity” value was no more than 0.

These binders were tested against AgMyo5 in the same assay as above.
In short: as §1
In the case of LKPPIGRPPKFPKSP, the “SPOT peptide array binding signal intensity” value is reported as 1220.

What follows are binders tested against AgNbp2 in the same assay as above.
In short: as §1
In the case of LKPPIGRPPKFPKSP, the “SPOT peptide array binding signal intensity” value is reported as no more than 0.

Each binder was assayed against AgRvs167 in the same assay as above.
In short: as §1
LKPPIGRPPKFPKSP was tested, and the “SPOT peptide array binding signal intensity” value was 0.583.

What follows are binders tested against AgSho1 in the same assay as above.
In short: as §1
In the case of LKPPIGRPPKFPKSP, the “SPOT peptide array binding signal intensity” value is reported as no more than 0.

What follows are binders tested against AgSla1-D1-D2 in the same assay as above.
In short: as §1
For LKPPIGRPPKFPKSP, the “SPOT peptide array binding signal intensity” value was 21.5.

Each binder was assayed against AgSla1-D3 in the same assay as above.
In short: as §1
In the case of LKPPIGRPPKFPKSP, the “SPOT peptide array binding signal intensity” value is reported as no more than 0.

The binders below were run against CaAbp1-D1 in the same assay as above.
In short: as §1
For LKPPIGRPPKFPKSP, the “SPOT peptide array binding signal intensity” value was 1440.

What follows are binders tested against CaAbp1-D2 in the same assay as above.
In short: as §1
LKPPIGRPPKFPKSP was tested, and the “SPOT peptide array binding signal intensity” value was 2140.

What follows are binders tested against CaBbc1 in the same assay as above.
In short: as §1
For LKPPIGRPPKFPKSP, the “SPOT peptide array binding signal intensity” value was 1150.

Each binder was assayed against CaBem1-D1 in the same assay as above.
In short: as §1
With LKPPIGRPPKFPKSP the “SPOT peptide array binding signal intensity” value was 98.

These binders were tested against CaBzz1-D1 in the same assay as above.
In short: as §1
In the case of LKPPIGRPPKFPKSP, the “SPOT peptide array binding signal intensity” value is reported as 239.

Each binder was assayed against CaBzz1-D2 in the same assay as above.
In short: as §1
For LKPPIGRPPKFPKSP, the “SPOT peptide array binding signal intensity” value was 165.

The binders below were run against CaCyk3 in the same assay as above.
In short: as §1
With LKPPIGRPPKFPKSP the “SPOT peptide array binding signal intensity” value was 16.5.

Each binder was assayed against CaFus1 in the same assay as above.
In short: as §1
In the case of LKPPIGRPPKFPKSP, the “SPOT peptide array binding signal intensity” value is reported as 49.

What follows are binders tested against CaHof1 in the same assay as above.
In short: as §1
In the case of LKPPIGRPPKFPKSP, the “SPOT peptide array binding signal intensity” value is reported as no more than 0.

What follows are binders tested against CaHse1 in the same assay as above.
In short: as §1
LKPPIGRPPKFPKSP was tested, and the “SPOT peptide array binding signal intensity” value was 1.5.

What follows are binders tested against CaLsb1 in the same assay as above.
In short: as §1
LKPPIGRPPKFPKSP was tested, and the “SPOT peptide array binding signal intensity” value was no more than 0.

The binders below were run against CaLsb4 in the same assay as above.
In short: as §1
LKPPIGRPPKFPKSP was tested, and the “SPOT peptide array binding signal intensity” value was 2.

The binders below were run against CaMyo5 in the same assay as above.
In short: as §1
LKPPIGRPPKFPKSP was tested, and the “SPOT peptide array binding signal intensity” value was 45.5.

These binders were tested against CaNbp2 in the same assay as above.
In short: as §1
LKPPIGRPPKFPKSP was tested, and the “SPOT peptide array binding signal intensity” value was no more than 0.

What follows are binders tested against CaRvs167 in the same assay as above.
In short: as §1
LKPPIGRPPKFPKSP was tested, and the “SPOT peptide array binding signal intensity” value was 0.917.

These binders were tested against CaRvs167-3 in the same assay as above.
In short: as §1
With LKPPIGRPPKFPKSP the “SPOT peptide array binding signal intensity” value was 3.12.

Each binder was assayed against CaSho1 in the same assay as above.
In short: as §1
With LKPPIGRPPKFPKSP the “SPOT peptide array binding signal intensity” value was no more than 0.

Each binder was assayed against CaSla1-D1-D2 in the same assay as above.
In short: as §1
LKPPIGRPPKFPKSP was tested, and the “SPOT peptide array binding signal intensity” value was 908.

Each binder was assayed against CaSla1-D3 in the same assay as above.
In short: as §1
LKPPIGRPPKFPKSP was tested, and the “SPOT peptide array binding signal intensity” value was 3.25.

Each binder was assayed against ScAbp1 in the same assay as above.
In short: as §1
With LKPPIGRPPKFPKSP the “SPOT peptide array binding signal intensity” value was 887.

The binders below were run against ScBbc1 in the same assay as above.
In short: as §1
With LKPPIGRPPKFPKSP the “SPOT peptide array binding signal intensity” value was 7.

The binders below were run against ScBem1-D1 in the same assay as above.
In short: as §1
With LKPPIGRPPKFPKSP the “SPOT peptide array binding signal intensity” value was no more than 0.

The binders below were run against ScBzz1-D1 in the same assay as above.
In short: as §1
With LKPPIGRPPKFPKSP the “SPOT peptide array binding signal intensity” value was no more than 0.

Each binder was assayed against ScBzz1-D2 in the same assay as above.
In short: as §1
In the case of LKPPIGRPPKFPKSP, the “SPOT peptide array binding signal intensity” value is reported as no more than 0.

What follows are binders tested against ScCyk3 in the same assay as above.
In short: as §1
For LKPPIGRPPKFPKSP, the “SPOT peptide array binding signal intensity” value was 0.25.

The binders below were run against ScFus1 in the same assay as above.
In short: as §1
For LKPPIGRPPKFPKSP, the “SPOT peptide array binding signal intensity” value was no more than 0.

What follows are binders tested against ScHof1 in the same assay as above.
In short: as §1
LKPPIGRPPKFPKSP was tested, and the “SPOT peptide array binding signal intensity” value was no more than 0.

Each binder was assayed against ScHse1 in the same assay as above.
In short: as §1
In the case of LKPPIGRPPKFPKSP, the “SPOT peptide array binding signal intensity” value is reported as 19.8.

Each binder was assayed against ScLsb1 in the same assay as above.
In short: as §1
In the case of LKPPIGRPPKFPKSP, the “SPOT peptide array binding signal intensity” value is reported as 1.5.

What follows are binders tested against ScLsb2 in the same assay as above.
In short: as §1
With LKPPIGRPPKFPKSP the “SPOT peptide array binding signal intensity” value was no more than 0.

What follows are binders tested against ScLsb3 in the same assay as above.
In short: as §1
LKPPIGRPPKFPKSP was tested, and the “SPOT peptide array binding signal intensity” value was 64.8.

The binders below were run against ScLsb4 in the same assay as above.
In short: as §1
In the case of LKPPIGRPPKFPKSP, the “SPOT peptide array binding signal intensity” value is reported as no more than 0.

These binders were tested against ScMyo3 in the same assay as above.
In short: as §1
With LKPPIGRPPKFPKSP the “SPOT peptide array binding signal intensity” value was 1390.

These binders were tested against ScMyo5 in the same assay as above.
In short: as §1
For LKPPIGRPPKFPKSP, the “SPOT peptide array binding signal intensity” value was 682.

These binders were tested against ScNbp2 in the same assay as above.
In short: as §1
In the case of LKPPIGRPPKFPKSP, the “SPOT peptide array binding signal intensity” value is reported as no more than 0.

What follows are binders tested against ScPex13 in the same assay as above.
In short: as §1
For LKPPIGRPPKFPKSP, the “SPOT peptide array binding signal intensity” value was no more than 0.

Each binder was assayed against ScRvs167 in the same assay as above.
In short: as §1
For LKPPIGRPPKFPKSP, the “SPOT peptide array binding signal intensity” value was no more than 0.

What follows are binders tested against ScSho1 in the same assay as above.
In short: as §1
In the case of LKPPIGRPPKFPKSP, the “SPOT peptide array binding signal intensity” value is reported as 4.5.

The binders below were run against ScSla1-D1-D2 in the same assay as above.
In short: as §1
For LKPPIGRPPKFPKSP, the “SPOT peptide array binding signal intensity” value was 88.5.

What follows are binders tested against ScSla1-D3 in the same assay as above.
In short: as §1
In the case of LKPPIGRPPKFPKSP, the “SPOT peptide array binding signal intensity” value is reported as 13.6.

Each binder was assayed against SpAbp1-D1 in the same assay as above.
In short: as §1
In the case of LKPPIGRPPKFPKSP, the “SPOT peptide array binding signal intensity” value is reported as 455.

Each binder was assayed against SpBbc1 in the same assay as above.
In short: as §1
With LKPPIGRPPKFPKSP the “SPOT peptide array binding signal intensity” value was 7.25.

The binders below were run against SpBzz1-D1 in the same assay as above.
In short: as §1
For LKPPIGRPPKFPKSP, the “SPOT peptide array binding signal intensity” value was 894.

What follows are binders tested against SpBzz1-D2 in the same assay as above.
In short: as §1
LKPPIGRPPKFPKSP was tested, and the “SPOT peptide array binding signal intensity” value was no more than 0.

What follows are binders tested against SpCyk3 in the same assay as above.
In short: as §1
LKPPIGRPPKFPKSP was tested, and the “SPOT peptide array binding signal intensity” value was no more than 0.

What follows are binders tested against SpHof1 in the same assay as above.
In short: as §1
LKPPIGRPPKFPKSP was tested, and the “SPOT peptide array binding signal intensity” value was 1.38.

What follows are binders tested against SpHof1-2 in the same assay as above.
In short: as §1
With LKPPIGRPPKFPKSP the “SPOT peptide array binding signal intensity” value was no more than 0.

These binders were tested against SpHof1-3 in the same assay as above.
In short: as §1
In the case of LKPPIGRPPKFPKSP, the “SPOT peptide array binding signal intensity” value is reported as 88.2.

Each binder was assayed against SpHse1 in the same assay as above.
In short: as §1
LKPPIGRPPKFPKSP was tested, and the “SPOT peptide array binding signal intensity” value was 11.5.

Each binder was assayed against SpLsb1 in the same assay as above.
In short: as §1
For LKPPIGRPPKFPKSP, the “SPOT peptide array binding signal intensity” value was 3.75.

The binders below were run against SpLsb4 in the same assay as above.
In short: as §1
In the case of LKPPIGRPPKFPKSP, the “SPOT peptide array binding signal intensity” value is reported as 29.5.

What follows are binders tested against SpMyo1 in the same assay as above.
In short: as §1
LKPPIGRPPKFPKSP was tested, and the “SPOT peptide array binding signal intensity” value was 1430.

What follows are binders tested against SpNbp2 in the same assay as above.
In short: as §1
LKPPIGRPPKFPKSP was tested, and the “SPOT peptide array binding signal intensity” value was no more than 0.

The binders below were run against SpPex13 in the same assay as above.
In short: as §1
In the case of LKPPIGRPPKFPKSP, the “SPOT peptide array binding signal intensity” value is reported as no more than 0.

Each binder was assayed against SpRvs167 in the same assay as above.
In short: as §1
In the case of LKPPIGRPPKFPKSP, the “SPOT peptide array binding signal intensity” value is reported as 1.33.

What follows are binders tested against SpSla1-D1-D2 in the same assay as above.
In short: as §1
With LKPPIGRPPKFPKSP the “SPOT peptide array binding signal intensity” value was no more than 0.

These binders were tested against SpSla1-D3 in the same assay as above.
In short: as §1
For LKPPIGRPPKFPKSP, the “SPOT peptide array binding signal intensity” value was 2.5.
